Most compounds without a hit are left out; they make up all but 8.1% or so of the library.
Shh pathway inh = blocks Sonic Hedgehog signaling; Shh-LIGHT2 Gli-luciferase reporter, 30 h; inhibition, % (test concentration not listed); hit rate 2.1% among 22,000;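 active = mean inhibition across valid replicates above about 65%, limit read from the data; inconclusive = mean under the limit, yet half or more replicates past it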;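 note: pathway switched on by Shh-conditioned medium diluted 1 in 25 in low serum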
MITF inhib = blocks MITF activity; TRPM1 promoter luciferase, luminescence, 24 h; inhibition, % (no concentration beside the values); hit rate 0.28% among 37,000; in the data active = inhibition above about 85%; inconclusive = no clear call, values can overlap the other calls; inactive = below about 68%;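 note: human melanocyte line stably carrying TRPM1 promoter luciferase reporter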
NOMO-1 viab = STK33 inhibitor candidate reducing NOMO-1 cell viability | inhibition, % (no concentration beside the values) | AID 2330 | NOMO-1 AML viability, CellTiter-Glo luminescence, 72 h | hit rate 7.5% among 37,000; in the data active = inhibition above about 80%; inconclusive = no clear call, values can overlap the other calls
Of the large screens only hits and unclear results are named; the others gave an inactive call.

COc1ccc(CCNC(=O)C2OCCc3ccccc32)cc1OC (stereo not given)	none (no result: Shh pathway inh)
CCOC(=O)c1cnn(C(=O)Cc2cccc(OC)c2)c1N	none
O=C(CSc1nc2ccccc2s1)Nc1ccccc1N1CCOCC1	none (no result: Shh pathway inh)
COC(=O)c1ccccc1NC(=O)CN(C)S(=O)(=O)c1cc(Cl)ccc1Cl	none (no result: Shh pathway inh)
COc1cc([N+](=O)[O-])ccc1NC(=O)CCN1C(=O)C2C3C=CC(C4CC34)C2C1=O (stereo not given)	none (no result: Shh pathway inh)
COc1ccc(CN(C)C[C@@H]2Oc3ccc(NC(=O)Nc4ccc(C(F)(F)F)cc4)cc3C(=O)N([C@H](C)CO)C[C@@H]2C)cc1	NOMO-1 viab 114.0
O=[N+]([O-])c1cc(C(F)(F)F)ccc1N(CCO)CCO	none (no result: Shh pathway inh)
COc1cc(NC(=O)COc2cc(Cl)c(Cl)cc2Cl)ccc1NC(=O)c1cc2ccccc2o1	NOMO-1 viab inconclusive (no result: Shh pathway inh)
Clc1ccc(CO/N=C(\Cn2ccnc2)c2ccc(Cl)cc2Cl)c(Cl)c1	Shh pathway inh 104, MITF inhib 93, NOMO-1 viab 110
Cc1c(Cl)cccc1NC(=O)CN(c1cccc(F)c1)S(C)(=O)=O	none (no result: Shh pathway inh)
C=C1C2CCC3[C@]4(C)CCC[C@@](C)(C(=O)O)C4CC[C@]3(C2)[C@H]1OC(C)=O (stereo not given in full)	none
CC1OC(O[C@H]2CC[C@@]3(C)C(CC[C@]4(C)C3CC=C3C5CC(C)(C)CC[C@]5(C(=O)OC5OC(CO)C(OC6OC(CO)C(O)C(O)C6O)C(O)C5O)CC[C@]34C)C2(C)C)C(O)C(O)C1OC1OCC(O)(COC2OCC(O)C(OC3OCC(OC4OCC(O)(CO)C4O)C(O)C3O)C2O)C1O (stereo not given in full)	none
C[C@@H]1CN([C@@H](C)CO)C(=O)Cc2cc(NC(=O)Nc3ccc(C(F)(F)F)cc3)ccc2O[C@@H]1CN(C)S(=O)(=O)c1cn(C)cn1	Shh pathway inh inconclusive, NOMO-1 viab 112
C[C@@H]1CN([C@H](C)CO)C(=O)Cc2cc(NC(=O)Nc3ccc(C(F)(F)F)cc3)ccc2O[C@H]1CN(C)S(=O)(=O)c1cn(C)cn1	Shh pathway inh inconclusive
Cc1ccccc1NC(=O)CSc1ncnc2c1sc1nc(N3CCOCC3)c3c(c12)CCCC3	none (no result: Shh pathway inh)
CCOc1ccccc1CNc1nc2nc3c(c(=O)n2[nH]1)CCC3	none (no result: Shh pathway inh)
O=C(CCCN1C(=O)c2ccccc2C1=O)Nc1ccc(Nc2ccccc2)cc1	NOMO-1 viab 102 (no result: Shh pathway inh)
C[C@@H]1CN([C@H](C)CO)C(=O)c2cc(NC(=O)Nc3cccc4ccccc34)ccc2O[C@H]1CN(C)Cc1ccc(Cl)c(Cl)c1	NOMO-1 viab 112 (no result: Shh pathway inh)
CC1(C)Cc2nc3sc4c(SCC(=O)NCc5ccco5)ncnc4c3cc2CO1	NOMO-1 viab 127 (no result: Shh pathway inh)
C[C@@H]1CN([C@@H](C)CO)C(=O)c2cccc(NS(=O)(=O)c3ccc(Cl)cc3)c2O[C@@H]1CN(C)C(=O)Nc1ccc(C(F)(F)F)cc1	MITF inhib 88, NOMO-1 viab 121
C[C@H](CO)N1C[C@H](C)[C@H](CN(C)CC2CC2)Oc2c(NC(=O)Nc3ccc(C(F)(F)F)cc3)cccc2C1=O	none
CC(C)(C)c1ccc(S(=O)(=O)N2CCN(c3ccc([N+](=O)[O-])c(NCc4cccnc4)c3)CC2)cc1	none (no result: Shh pathway inh)
C=C(C)C(=O)O[C@H]1C[C@@]2(C)O[C@@H]2[C@H]2O[C@H]2C(=C)[C@@H](O)[C@H]2OC(=O)C(=C)[C@@H]21	none (no result: MITF inhib, NOMO-1 viab)
Cc1ccc(N2C3=C(C(=O)CC(C)(C)C3)C(c3cccs3)C3=C2CC(C)(C)CC3=O)cc1C	NOMO-1 viab 118
CCOC(=O)c1c(-c2ccc(C)cc2)csc1NC(=O)C1COc2ccccc2O1 (stereo not given)	none (no result: Shh pathway inh)
CC1(C)CC[C@]2(C(=O)O[C@@H]3O[C@H](CO)[C@@H](O)[C@H](O)[C@H]3O)CC[C@]3(C)C(=CCC4[C@@]5(C)CC[C@H](O[C@@H]6O[C@H](C(=O)O)[C@@H](O[C@@H]7O[C@H](CO)[C@@H](O)[C@H](O)[C@H]7O)[C@H](O)[C@H]6O)C(C)(C)C5CC[C@]43C)C2C1 (stereo not given in full)	none
C[C@@H]1CN([C@H](C)CO)C(=O)Cc2cc(NC(=O)Nc3ccc(C(F)(F)F)cc3)ccc2O[C@@H]1CN(C)Cc1ccccc1	NOMO-1 viab 118.2
O=C(Nc1sc2c(c1C(=O)NCc1cccnc1)CCCCC2)c1ccccc1	none (no result: Shh pathway inh)
O=C(CN1CCCc2ccccc21)Nc1ccc(Cl)c(Cl)c1	none
COc1ccc(NC(=O)CSc2nnc3c4c5c(sc4nc(-c4ccccc4)n23)CCC5)cc1	NOMO-1 viab inconclusive (no result: Shh pathway inh)
C[C@@H]1CN([C@H](C)CO)C(=O)c2cccc(NC(=O)Nc3ccc(F)cc3)c2O[C@@H]1CN(C)Cc1ccc(-c2ccccc2)cc1	NOMO-1 viab 82
COc1ccccc1OCC(=O)Nc1c[nH]c(=O)[nH]c1=O	none (no result: Shh pathway inh)
C[C@@H]1CN([C@H](C)CO)C(=O)Cc2cc(NC(=O)Nc3ccc(C(F)(F)F)cc3)ccc2O[C@@H]1CN(C)Cc1ccc(-c2ccccc2)cc1	NOMO-1 viab 114
C[C@@H]1CN([C@H](C)CO)C(=O)c2cc(NS(=O)(=O)c3ccc(F)cc3)ccc2O[C@@H]1CN(C)Cc1ccc(Oc2ccccc2)cc1	NOMO-1 viab 86 (no result: Shh pathway inh)
C[C@H]1CN([C@@H](C)CO)C(=O)c2cccc(NC(=O)Nc3ccc(F)cc3)c2O[C@@H]1CN(C)Cc1ccc(C(=O)Nc2ccccc2N)cc1	NOMO-1 viab 140 (no result: Shh pathway inh)
C[C@H]1CN([C@@H](C)CO)C(=O)c2cccc(NC(=O)Nc3ccc(F)cc3)c2O[C@@H]1CN(C)Cc1ccc(C(=O)O)cc1	none
COC(=O)c1cc(OC)c(OC)cc1NC(=O)C(C)Oc1ccccc1C (stereo not given)	none (no result: Shh pathway inh)
N#Cc1c(NC(=O)CSc2nnc(N)s2)sc2c1CCCC2	none (no result: Shh pathway inh)
C[C@H](CO)N1C[C@H](C)[C@H](CN(C)Cc2ccncc2)Oc2ccc(NC(=O)Nc3ccc(C(F)(F)F)cc3)cc2C1=O	NOMO-1 viab 86
CN(CC(O)Cn1c2ccccc2c2ccccc21)S(C)(=O)=O (stereo not given)	none (no result: Shh pathway inh)
COc1cc([C@@H]2c3cc4c(cc3[C@@H](OC3OC5COC(C)OC5C(O)C3O)[C@H]3COC(=O)[C@H]23)OCO4)cc(OC)c1O (stereo not given in full)	NOMO-1 viab 141
Cc1ccc(NC(=O)c2ccc(OC(C)C(=O)Nc3ccccc3)cc2)cc1 (stereo not given)	none (no result: Shh pathway inh)
CC/C=C\C/C=C\C/C=C\C/C=C\C/C=C\C/C=C\CCC(=O)O	none
N#Cc1ccccc1NC(=O)CCCN1C(=O)c2ccccc2C1=O	none (no result: Shh pathway inh)
Cc1c(-n2c(/C=C\c3ccc([N+](=O)[O-])o3)nc3ccccc3c2=O)c(=O)n(-c2ccccc2)n1C	NOMO-1 viab 115 (no result: Shh pathway inh)
NC(=O)CN1C(=O)C(O)(CC(=O)c2ccc(Cl)cc2Cl)c2ccccc21 (stereo not given)	none (no result: Shh pathway inh)
C[C@@H]1CN([C@H](C)CO)C(=O)c2cc(NC(=O)Nc3ccccc3)ccc2O[C@H]1CN(C)Cc1ccc(-c2ccccc2)cc1	NOMO-1 viab 116 (no result: Shh pathway inh)
N#CC(C#N)=C(N)/C(C#N)=C/c1cc(O)c(O)c(O)c1	Shh pathway inh 76.2
C[C@H]1CN([C@@H](C)CO)C(=O)Cc2cc(NC(=O)Nc3ccc4c(c3)OCO4)ccc2O[C@H]1CN(C)S(=O)(=O)c1ccc(Cl)cc1	NOMO-1 viab 127
COc1ccc(-n2c(SCC(N)=O)nnc2-c2cccnc2)cc1	none (no result: Shh pathway inh)
CC1=CC(=O)C2C(C)(C)CCC[C@]2(C)[C@@]1(O)CCc1ccoc1 (stereo not given in full)	NOMO-1 viab 96
